# PubChem BioAssay (NCI)
# Compounds without any hit were thinned out: in the full panel of roughly 83,000, 20% have a hit.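 In brief: 96-well plates, 48 h treatment, single concentration, percent growth endpoint.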 A number with no mark means an inactive call. The source made the active and inactive calls. How the source made its calls: active means growth percent below 10; inactive means the rest.
# Key:
# Assay in all cases: NCI-60 one-dose screen, 48 h (100 = growth as untreated, 0 = no growth, -100 = all killed)
# Conditions in all cases: 10 µM unless noted
# [1] = tested on: NCI-H23 lung
# [2] = tested on: NCI-H226 lung
# [3] = tested on: NCI-H322M lung
# [4] = tested on: HOP-62 NSCLC
# [5] = tested on: NCI-H460 lung
# [6] = tested on: HOP-92 NSCLC
# [7] = tested on: NCI-H522 lung
# [8] = tested on: A549/ATCC NSCLC
# [9] = tested on: 786-0 renal
# [10] = tested on: COLO 205 colon
Compound,growth [1],growth [2],growth [3],growth [4],growth [5],growth [6],growth [7],growth [8],growth [9],growth [10]
NC(CO)(CO)c1ccccc1,99.1%,96.6%,101%,100%,99.1%,88.1%,95.3%,100%,106%,103%
CC(=O)NC(O)C(Cl)Cl (stereo not given),91.8%,102%,98.4%,95.6%,106%,94.9%,94%,102%,112%,98.9%
Ic1cccs1,97.7%,107%,105%,99%,108%,121%,97.5%,98%,105%,117%
BrCc1cccc(C[P+](c2ccccc2)(c2ccccc2)c2ccccc2)c1,87%,73.7%,89%,33.8%,48.5%,32%,24.6%,69.4%,98.8%,-35.3% (active)
C=CCS(C)(=O)=O,106%,96.7%,102%,87.3%,105%,99.4%,92.8%,92.9%,99.4%,96.5%
N#C/C(=C\c1ccc(C#N)cc1)C(=O)c1ccccc1,86.8%,95.5%,97.4%,103%,116%,86.3%,91.4%,98.4%,94.2%,123%
c1ccc(Nc2ccccn2)nc1,95.9%,89%,100%,95.9%,96.5%,95.8%,88.2%,109%,97.6%,104%
O=S(=O)(O)c1cccnc1,115%,105%,84.6%,114%,109%,142%,109%,125%,103%,105%
CC(=O)c1cc(O)ccc1O,92.9%,98%,97.4%,89.3%,108%,58.9%,100%,103%,94.5%,123%
Cc1ccnc(Nc2nc3ccccc3[nH]2)n1,104%,108%,103%,97.4%,100%,99.5%,103%,108%,94%,113%
COc1ccc(/C=N/NC(=O)COCC(=O)N/N=C/c2ccc(OC)cc2)cc1,107%,99.5%,113%,117%,107%,92.5%,107%,98.3%,106%,111%
CC(C)Sc1ncnc2nc[nH]c12,114%,102%,122%,105%,99.4%,91.7%,109%,91.6%,101%,96.8%
Cc1ccc(NC(=O)c2ccccc2Cl)cc1,102%,108%,113%,113%,101%,75.5%,98.6%,106%,105%,120%
O=c1nc(Nc2cccc(Cl)c2)oc2cc(Cl)oc(=O)c12,64.5%,94.9%,108%,81.5%,98.8%,47.2%,26.2%,101%,85.2%,80.1%
O=S(=O)(O)c1cccc2cccnc12,100%,107%,122%,101%,112%,102%,97.4%,106%,105%,127%
Cc1cc(Cc2ccccc2)c(O)c(Cc2ccccc2)c1,82.5%,85.9%,97.3%,85.5%,99.4%,90%,78%,76.5%,86.6%,106%
C=CCN1CCCC1=O,106%,102%,89.3%,106%,105%,99.6%,101%,112%,105%,95.4%
CCC(C)C1CCC(O)CC1 (stereo not given),96.3%,101%,100%,110%,108%,102%,101%,103%,100%,112%
CCC(/C=C\C(C)=O)CC,101%,107%,99%,94.9%,100%,102%,106%,104%,101%,107%
CCOC(=O)C(=O)CC(=O)c1ccccc1,95.4%,86.6%,94.5%,94.9%,-12.5% (active),79.6%,98.8%,96.5%,103%,100%
Cc1cccc(-[n+]2noc(N)n2)c1,85.5%,80.8%,87.7%,87.3%,80.9%,65%,50.9%,102%,93.8%,95.7%
CC(=O)NCNC(C)=O,113%,99.8%,110%,108%,113%,150%,119%,96.7%,109%,118%
OC(CCN1CCCCC1)(c1ccccc1)c1ccccc1,98.6%,104%,97.6%,110%,116%,85.6%,98.4%,104%,98.1%,103%
COC(=O)C1=C(C)C(=O)CC1,120%,109%,115%,114%,118%,113%,101%,112%,108%,141%
Cn1/c(=N\N=C\c2ccccc2OCCO)sc2ccccc21,101%,88.3%,80.7%,106%,101%,82.5%,90%,102%,115%,91%
CCCOCc1cn[nH]n1,107%,104%,102%,99.8%,111%,106%,99.3%,96%,102%,111%
Cc1c(-c2ccc(C3CCCCC3)cc2)nc2ccc(F)cc2c1C(=O)O,53.5%,64.1%,56.4%,61.7%,7.22% (active),83.3%,38.5%,21.3%,38%,44.2%
Cc1cc2c3ccc(C)[n+](C)c3ccc2n1C,23.3%,80.9%,99.5%,33.8%,61.7%,44.4%,49.7%,-0.921% (active),53.4%,10.7%
O=C(OCC1CCCO1)c1ccc([N+](=O)[O-])cc1 (stereo not given),105%,92.5%,100%,92.6%,95.5%,91.8%,94.2%,90.9%,91%,103%
Cc1ccc(/C=N/NC(N)=S)s1,99.7%,99.1%,98.9%,102%,103%,100%,105%,109%,109%,104%
